Several values for one entry are separate records, joined by “and”; a condition that tells them apart may be missing. Equal values may be shown once. Records with an inconclusive call do not appear. Activity calls are given as the source filed them. The call rests on the fitted dose curve; in most records, active means well fitted activation curve with a large enough effect; inconclusive means small, poorly fitted or top-dose-only effect; inactive means flat fitted curve, though single readings scatter.
Experiment: Extended Characterization of HPGD Inhibitors: PGE2 Assay in A549 Cells
Conditions: PGE2 HTRF level, 16 h
From the text: The central role of HPGD is to inactivate prostaglandins such as prostaglandin E2 (PGE2) or prostaglandin D2 (PGD2). These prostaglandins are involved in a number of processes, including inflammation, differentiation, and cellular signaling, which makes HPGD an important target for pharmacological intervention. A number of prostaglandins of particular biological interest have been identified as substrates of HPGD. […] Over-production of PGE2 has been reported to promote tumor-associated neovascularization, cell proliferation, and tumor growth. […] In this orthogonal assay, we set out to measure if compounds were able to increase PGE2 production NIH Chemical Genomics Center [NCGC] NIH Molecular Libraries Probe Centers Network [MLPCN] MLPCN Grant: MH084681 Assay Submitter (PI): Structural Genomics Consortium
A549 cells, LNCaP cells or media were dispensed in 384-well plates (ProxiPlate-384 Plus, PerkinElmer, Shelton, CT) at 5,000 cells/9.9 uL/well using a CappAero384 multichannel pipette (Odense, Denmark). Separately on the plate, 10 uL of PGE2 calibration standards at a starting assay concentration of 5,000 pg/mL (1:2 dilution, 12-points, n = 1, prepared in media, Cisbio, Bedford, MA) were dispensed. Compounds (100 nL, final concentration range from 41.9 nM to 100 uM) were transferred using an ATS Acoustic Liquid Dispenser (EDC Biosystems, Fremont, CA). After being mixed using an automated liquid handler (CyBio, Jena, Germany), samples were incubated (37 deg C, 5% CO2, under a humidified atmosphere) for 16 hours. PGE2 labeled conjugates were added to each well, first 5 uL of PGE2-d2, followed by 5 uL of anti-PGE2-cryptate, centrifuged (1,500 rpm, 15 sec) and incubated (RT, protected from light) for 5 hours. Time-resolved fluorescence intensity (320 nm excitation, 615 and 665 nm emission) was measured using an Envision plate reader (PerkinElmer). Data was expressed as the ratio of 665 nm/615 nm emissions. Concentration (pg/mL) of samples were calculated from a 4-parameter logistic calibration curves of the PGE2 standards.
In the case of `Cc1cc(-c2nnc3n2CCCCC3)c(C)n1-c1cccnc1`, the Potency is reported as 1.87 µM (active). For `COC(=O)[C@]12CCC(C)(C)C[C@H]1[C@H]1C(=O)C=C3[C@@]4(C)C=C(C#N)C(=O)C(C)(C)[C@@H]4CC[C@@]3(C)[C@]1(C)CC2`, the Potency was 16.6 µM (active). For `Cc1cccc(-n2cnc3cc(C(=O)N4CCCC(C)C4)ccc32)c1` (centres undefined), the Potency was 9.35 µM (active). For `Cc1cc(-c2nnc3n2CCCCC3)c(C)n1-c1ccc(C(C)(C)C)cc1`, the Potency was 8.33 µM (active) and 13.2 µM (active).

Reference: PubChem BioAssay AID743167 (National Center for Advancing Translational Sciences (NCATS), 2013)
